From the antibiotic and cytotoxicity screens of Wong et al. (2023)
Hit rate of the full screen: of about 39,000 compounds, about 3,300 (8.5%) were called active. The sample as a whole holds a higher share of actives than the screen did.

system: HepG2; assay: cytotoxicity call (relative viability < 0.9); settings: 10 µM

With `COc1ccc(S(=O)(=O)Nc2ccc3c(c2)CC(=O)N([C@@H](C)CO)C[C@H](C)[C@@H](CN(C)S(=O)(=O)c2cccs2)O3)cc1` as the compound, how does the cytotoxicity call read?
Its cytotoxicity call is “inactive”.

With `COc1ccc(S(=O)(=O)Nc2ccc3c(c2)C(=O)N([C@@H](C)CO)C[C@H](C)[C@@H](CN(C)C(=O)Nc2cccc4ccccc24)O3)cc1` as the compound, how does the cytotoxicity call read?
The cytotoxicity call was “inactive”.

With `OC[C@@H](O)CN1CCN(c2ccccc2)CC1` as the compound, how does the cytotoxicity call read?
Its cytotoxicity call is “inactive”.

How did the cytotoxicity call turn out when `Cc1noc(C)c1S(=O)(=O)Nc1ccc2c(c1)C(=O)N([C@@H](C)CO)C[C@@H](C)[C@@H](CN(C)Cc1ccc(C(=O)Nc3ccccc3N)cc1)OCCCC[C@H](C)O2` was run?
Its cytotoxicity call is “inactive”.

With `C[C@@H]1CN([C@H](C)CO)C(=O)c2cccc(NC(=O)c3ccncc3)c2O[C@H]1CN(C)Cc1ccc(C(=O)O)cc1` as the compound, how does the cytotoxicity call read?
Its cytotoxicity call is “inactive”.

For `COCC#Cc1cnc2c(c1)C(=O)N([C@@H](C)CO)C[C@H](C)[C@H](CN(C)C(C)=O)O2`, which cytotoxicity call is on record?
Its cytotoxicity call is “inactive”.

How did the cytotoxicity call turn out when `COc1nn(C)cc1C(=O)Nc1ccon1` was run?
Its cytotoxicity call is “inactive”.

With `CC(N)O.Cc1cc(CC(C)CC(C)(C)C)n(O)c(=O)c1` (stereo not drawn) as the compound, how does the cytotoxicity call read?
Its cytotoxicity call is “active”.

For `O=C(CN1CCOCC1)NCC[C@H]1CC[C@H](NS(=O)(=O)c2ccc(Cl)cc2)[C@@H](CO)O1`, which cytotoxicity call is on record?
Its cytotoxicity call is “inactive”.

For `C[C@@H]1CN([C@H](C)CO)C(=O)c2cccc(NC(=O)c3ccncc3)c2O[C@@H]1CN(C)Cc1ccc(-c2ccccc2)cc1`, which cytotoxicity call is on record?
The cytotoxicity call was “inactive”.

How did the cytotoxicity call turn out when `O=C(C[C@@H]1CC[C@H]2[C@@H](COC[C@H](O)CN2C(=O)c2ccccn2)O1)NC1CCC1` was run?
The cytotoxicity call was “inactive”.

Which cytotoxicity call does the source give for `C[C@@H]1CN([C@H](C)CO)C(=O)c2cccc(NC(=O)c3nc4ccccc4s3)c2O[C@@H]1CN(C)C(=O)Nc1ccc(C(F)(F)F)cc1` here?
Its cytotoxicity call is “inactive”.

How did the cytotoxicity call turn out when `C[C@H](CO)N1C[C@H](C)[C@H](CN(C)S(=O)(=O)c2ccc(F)cc2)Oc2c(NS(=O)(=O)c3ccccc3)cccc2C1=O` was run?
The cytotoxicity call was “inactive”.

With `C[C@H](CO)N1C[C@H](C)[C@@H](CN(C)Cc2ccc(-c3ccccc3)cc2)Oc2c(NS(=O)(=O)c3cccs3)cccc2C1=O` as the compound, how does the cytotoxicity call read?
The cytotoxicity call was “inactive”.

Which cytotoxicity call does the source give for `O=C(O)c1cc2ccc(O)c(=O)c-2c(O)c(O)c1` here?
Its cytotoxicity call is “inactive”.

`O=C(C[C@H]1C=C[C@@H](NS(=O)(=O)c2ccccc2)[C@H](CO)O1)NCc1ccncn1` was tested. Which cytotoxicity call did it give?
The cytotoxicity call was “inactive”.

Which cytotoxicity call does the source give for `CN(C)CC#Cc1ccc([C@@H]2[C@@H](CO)N3C(=O)CN(C(=O)CN(C)C)C[C@@H]23)cc1` here?
Its cytotoxicity call is “inactive”.

With `C[C@@H]1CN([C@@H](C)CO)C(=O)Cc2cc(NC(=O)Cn3cnnn3)ccc2O[C@@H]1CN(C)Cc1ccc(-c2ccccc2)cc1` as the compound, how does the cytotoxicity call read?
The cytotoxicity call was “inactive”.

For `O=C(C[C@@H]1CC[C@H]2[C@@H](COC[C@@H](O)CN2S(=O)(=O)c2ccc(Cl)cc2)O1)N[C@@H]1CCN(Cc2ccccc2)C1`, which cytotoxicity call is on record?
The cytotoxicity call was “inactive”.

Which cytotoxicity call does the source give for `C/C(C[P+](c1ccccc1)(c1ccccc1)c1ccccc1)=N\NC(=O)CCCCCC(=O)Nc1ccccc1O` here?
Its cytotoxicity call is “inactive”.

Which cytotoxicity call does the source give for `CC(C)NC(=O)N(C)C[C@H]1Oc2ccc(NC(=O)CCC(F)(F)F)cc2C(=O)N([C@H](C)CO)C[C@H]1C` here?
Its cytotoxicity call is “inactive”.

`Cc1c(N)nc([C@H](CC(N)=O)NC[C@H](N)C(N)=O)nc1C(=O)N[C@H](C(=O)N[C@H](C)[C@@H](O)[C@H](C)C(=O)N[C@H](C(=O)NCCc1nc(-c2nc(C(=O)NCCCNCCCCN)cs2)cs1)[C@@H](C)O)[C@@H](O[C@@H]1O[C@@H](CO)[C@@H](O)[C@H](O)[C@@H]1O[C@@H]1O[C@H](CO)[C@@H](O)[C@H](OC(N)=O)[C@@H]1O)c1c[nH]cn1` was tested. Which cytotoxicity call did it give?
Its cytotoxicity call is “inactive”.

For `CC(C)CC#Cc1ccc2c(c1)O[C@@H](CN(C)CC1CCOCC1)[C@H](C)CN([C@@H](C)CO)S2(=O)=O`, which cytotoxicity call is on record?
The cytotoxicity call was “active”.

Which cytotoxicity call does the source give for `C[C@@H]1CN([C@@H](C)CO)C(=O)c2cccc(NC(=O)CCCCCC(=O)Nc3ccccc3N)c2O[C@@H]1CN(C)Cc1ccc(Oc2ccccc2)cc1` here?
The cytotoxicity call was “active”.

For `C[C@@H]1CN([C@H](C)CO)C(=O)c2cc(NC(=O)NC3CCCCC3)ccc2O[C@@H](C)CCCCO[C@@H]1CN(C)Cc1ccccc1`, which cytotoxicity call is on record?
The cytotoxicity call was “inactive”.

`COc1ccc(NC(=O)Nc2ccc3c(c2)C(=O)N([C@@H](C)CO)C[C@@H](C)[C@H](CN(C)Cc2ccc(Oc4ccccc4)cc2)O3)cc1` was tested. Which cytotoxicity call did it give?
Its cytotoxicity call is “inactive”.

`C[C@@H]1CN([C@H](C)CO)S(=O)(=O)c2ccc(C#Cc3cccc(F)c3)cc2O[C@@H]1CN(C)CC1CC1` was tested. Which cytotoxicity call did it give?
Its cytotoxicity call is “inactive”.

For `COc1cnc(NS(=O)(=O)c2ccc(N)cc2)nc1`, which cytotoxicity call is on record?
The cytotoxicity call was “inactive”.

`COCCNC(=O)C[C@H]1CC[C@@H]2[C@H](COC[C@H](O)CN2C(=O)Nc2ccccc2OC)O1` was tested. Which cytotoxicity call did it give?
The cytotoxicity call was “active”.

`COc1ccc(S(=O)(=O)N(C)C[C@@H]2Oc3ccc(NC(=O)NC(C)C)cc3C(=O)N([C@H](C)CO)C[C@H]2C)cc1` was tested. Which cytotoxicity call did it give?
The cytotoxicity call was “inactive”.

`COc1ccc(CN(C)C[C@H]2OCCCC[C@@H](C)Oc3ccc(NS(=O)(=O)c4ccc(OC)cc4)cc3C(=O)N([C@H](C)CO)C[C@H]2C)cc1` was tested. Which cytotoxicity call did it give?
Its cytotoxicity call is “inactive”.

For `CC(C)(c1cc(Br)c(O)c(Br)c1)c1cc(Br)c(O)c(Br)c1`, which cytotoxicity call is on record?
The cytotoxicity call was “inactive”.

For `C[C@@H]1CN([C@H](C)CO)C(=O)Cc2cc(NC(=O)NC3CCCCC3)ccc2O[C@@H]1CN(C)C(=O)Nc1ccc(C(F)(F)F)cc1`, which cytotoxicity call is on record?
Its cytotoxicity call is “inactive”.

Which cytotoxicity call does the source give for `N#CCSc1n[nH]c(=O)[nH]c1=O` here?
The cytotoxicity call was “inactive”.

With `C[C@@H]1CN([C@@H](C)CO)C(=O)c2c(c3ccccc3n2C)-c2ccccc2CO[C@@H]1CN(C)Cc1ccc(-c2ccccc2)cc1` as the compound, how does the cytotoxicity call read?
The cytotoxicity call was “inactive”.

How did the cytotoxicity call turn out when `COc1c2ccoc2cc2oc(=O)ccc12` was run?
The cytotoxicity call was “inactive”.

For `C=CCC[C@@H](Cc1ccc(F)cc1)C(=O)OC[C@@H](NC(=O)[C@@H](CC=C)CC(=O)N[C@H](CO)Cc1ccccc1)C(C)(C)C`, which cytotoxicity call is on record?
The cytotoxicity call was “active”.

For `COC(=O)C[C@H]1O[C@]2(C(=O)N(Cc3ccccc3)c3ccc(I)cc32)[C@@H](C)[C@@H]1[Si](C)(C)c1ccc(OC)cc1`, which cytotoxicity call is on record?
Its cytotoxicity call is “inactive”.
